# Screens from PubChem BioAssay.
# IP6K1 inhibitor – Primary qHTS assay for small molecule inhibitors of Inositol hexaphosphate kinase 1 (IP6K1); Inositol hexakisphosphate kinase 1 (Homo sapiens), Q92551; IP6K1 kinase, ADP-Glo luminescence, 2 h; active compounds read low; activity change, % (series mostly up to about 58 µM); 140,000 tested, 0.81% active; AID 1645851, 2021; in the data active = activity change below about -25%; also: % is scaled to controls: 0 for no effect and ±100 for the full control effect
#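 ADP-Glo luminescence measures ADP made by human IP6K1 during a 2 h RT reaction with ATP/IP6 (mix at 1.3 mM/130 uM); top library doses 57.5 and 19.1 uM final.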
# SNCA viab count – GF-AFC viability counterscreen for inhibitors of alpha-synuclein gene (SNCA) expression; 150,000 tested, 0.12% active; AID 1671193, 2021; HEK-293-SNCA-luc viability, GF-AFC fluorescence, 24 h; Potency, µM (highest dose often 57.1 µM), inactives show at the highest dose activity change, negative = cytotoxicity, hits mostly cytotoxic;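 also: potency is read from the fitted curve at half-maximal effect; 0% = DMSO-treated cells and -100% = medium-only wells without cells; nearly all actives have a fitted effect of over 30% in size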
#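 Cytotoxicity counterscreen: after 24 h compound treatment of genome-edited SNCA-luciferase HEK-293 cells, live-cell protease substrate GF-AFC read by fluorescence after 30 min; activity scaled between DMSO (0%) and medium-only (-100%), curves Hill-fitted.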
# KDM5B inhibitor – Primary screen for KDM5B Histone Demethylases FDH-coupled qHTS. Lysine-specific demethylase 5B (Homo sapiens), Q9UGL1. KDM5B demethylase, FDH-coupled NADH fluorescence (FDH is formaldehyde dehydrogenase). Potency, µM (doses to about 57.7 µM), most hits filed as inhibitors. 220,000 tested, 2.6% active. AID 1347165, 2019; also: potency is read from the fitted curve at half-maximal effect; 0% is about no effect; nearly all actives have a fitted effect of over 70% in size
#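 Compound dilutions met 200 nM (final) KDM5BΔAP for 10 min at room temperature before substrate addition. The substrate mix held 12.5 µM H3K4me3 with cofactors 25 µM α-ketoglutarate and 50 µM Fe²⁺. NADH signal gain over 30 min defined activity.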
# SNCA expr inh – Primary qHTS assay for inhibitors of alpha-synuclein gene (SNCA) expression. HEK-293 SNCA-luciferase knock-in, luminescence, 24 h. Potency, µM (titrated, usually from 57.2 µM), for the others: at the top dose activity change, negative = inhibition, most hits filed as inhibitors. 140,000 tested, 0.17% active. AID 1671194, 2021;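 also: potency is read from the fitted curve at half-maximal effect; plate controls were DMSO cells for no effect and cell-free wells for full effect; nearly all actives have a fitted effect of over 45% in size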
# * hit, by the source's call; i = inactive; ? = inconclusive; . = no result given; [ ] = remark or other dose. Only some compounds are listed: those with a hit (about 2.9% of all), similar ones and a draw of the others. Unless noted, calls follow the shape of the dose curve; as a rule, active = well fitted curve in the direction sought with a large enough effect; inconclusive = small, poorly fitted or top-dose-only effect, or another doubt; inactive = no such curve, though single readings can be large; an effect the other way counts as inactive or inconclusive.
SMILES,IP6K1 inhibitor,SNCA viab count,KDM5B inhibitor,SNCA expr inh
CCNc1cc(N2CCC(CCC(=O)NCC3CC3)CC2)ncn1,19.7,11.7%,i,?
CCOC(=O)N1CCN(CC(=O)Nc2oc3ccccc3c(=O)c2-c2ccc(F)cc2)CC1,.,.,i,.
CCc1nc2nccc(-c3ccc4c(c3)OCCCO4)n2n1,3.8,-1.4%,28.2µM*,18.8%
CCCCn1nc(C(=O)NCC(F)(F)F)c2ccccc2c1=O,.,.,i,.
COc1ccc(CN2CCC[C@H]2c2nc(-c3cncnc3N)no2)c(O)c1,-3.5,-4.6%[87.6 µM],31.6µM*,11.2%[87.6 µM]
CCCCNc1nc(-c2ccc(NS(C)(=O)=O)cc2)cs1,.,.,i,.
CC(=O)Nc1ccc(S(=O)(=O)N[C@H]2CO[C@H]3[C@@H]2OC[C@@H]3Nc2nccc(-c3cccs3)n2)cc1,2.4,-14.9%,25.1µM*,-17.7%
CCc1cccc(NC(=O)Cn2c(N(C)Cc3ccccc3)nc(C)cc2=O)c1,-15.6,-8.8%,25.1µM*,?
O=C1CN(CC(=O)c2c[nH]c3ccccc23)CCN1,.,.,i,.
Cc1cccc(CC(=O)N2CCCn3cc(-c4cccc(C#N)c4)nc32)c1,1.7,9.3%,?,16.1%
C=C(C)Cn1c(SCC(=O)c2ccccc2)nc2c1c(=O)[nH]c(=O)n2C,.,.,i,.
c1ccc(CCc2noc(-c3ccc(NCCN4CCCC4)nc3)n2)cc1,16.0,9.1%,?,84.9%
O=C(NCc1ccccn1)c1ccc(-c2ccc(N3CCCCC3)nc2)cc1,-6.2,-4.6%,15.8µM*,54.7%
CN(C)C(=O)c1ccnc2[nH]ccc12,-3.0,?,126µM*,-3.7%[87.6 µM]
COc1ccc(NC(=O)N2CC[C@@H](CC(=O)O)[C@@H](CC3=NCCc4cc(OC)c(OC)cc43)C2)cc1,6.3,7.2%,35.5µM*,36.2%
COc1cccc(/C=C/c2ccc3cccc(O)c3n2)c1O,.,.,i,.
CCOc1ccc(OCC)c(NC(=O)c2cc3n(n2)CC(c2ccc(Cl)cc2)OC3)c1 (stereo not drawn),26.3,6.6%,14.1µM*,11.7%
CCNC(=O)CC1COc2ccc(C(=O)NCCOC)cc2N1C (stereo not drawn),-3.2,-2.7%,31.6µM*,-28.4%
COCCn1cc2c3c(cccc31)CN(C(=O)CCc1ccccc1OC)CC2,-4.0,8.7%,?,10.1%
COc1cccc(-c2cccc(C(=O)N3CCCC3C(=O)NCc3ccc(F)cc3)c2)c1 (stereo not drawn),-3.9,2.8%[12.5 µM],.,3.5%
Cc1ccc(C(=O)NCc2nnc3cc(-c4nc(C)no4)ccn23)cc1,9.4,-0.8%,11.2µM*,5.1%
CCCNC(=O)CC1COc2ccc(C(=O)NCCOC)cc2N1C (stereo not drawn),17.5,-13.8%,28.2µM*,-18.3%
O=C(c1cc(-c2ccc(F)cc2)c2nncn2n1)N1CCOCC1,13.4,-4.8%[87.6 µM],.,12.6%[87.6 µM]
CC1=C(C(=O)Nc2ccccc2)C(c2sccc2C)n2nc(-c3ccccc3)nc2N1 (stereo not drawn),.,.,i,.
NC1(C(=O)NCc2nc(-c3cccc(F)c3)c(-c3ccccn3)[nH]2)CCC1,8.2,-19.2%,?,-7.9%
SMILES,IP6K1 inhibitor,SNCA viab count,KDM5B inhibitor,SNCA expr inh
COc1cccc(NC(=O)C2(C)CCc3cnc(NCc4ccccc4)nc32)c1 (stereo not drawn),24.3,-19.2%[87.6 µM],i,-10.4%[87.6 µM]
Cc1cccc2nnc(N3CCCN(C(=O)c4ccccc4Cl)CC3)n12,17.1,-0.9%,22.4µM*,7.8%
CCN(CC)c1cc(CCC(=O)NCc2ccc(N3CCOCC3)cc2)ccn1,-2.9,-8.6%,?,24.7%
COc1cccc(C(CC(=O)Nc2cccc(-c3ccno3)c2)n2cccc2)c1 (stereo not drawn),.,.,i,.
Cc1c(-c2ccccc2F)[nH]c2ccc(CNC(=O)CN3CC(=O)NC3=O)cc12,-0.3,6.5%,28.2µM*,40.8%
Cn1c2c(c3cc(F)ccc31)CN(C(=O)Nc1ccc(Cl)cc1)CC2,5.0,2.5%,?,97.9%
COc1ccc(-c2nc(C(=O)N3CCCC3)n3ccccc23)cc1,7.7,10.5%[87.6 µM],?,23.1%[87.6 µM]
CNC(=O)c1cc(C2CC2)nc2c1c(C1CCCN(C(=O)Cc3ccccc3)C1)nn2C (stereo not drawn),-10.3,.,.,.
COc1ccc(C(=O)N2CCCN(c3cc(-c4ccc(C)c(C)c4)[nH]n3)CC2)cc1OC,-6.4,-0.9%,i,-7.2%
CC1(COc2ccccc2)COc2ccc(C(=O)NCCc3cnc[nH]3)cc2N1 (stereo not drawn),-4.4,10.3%[87.6 µM],35.5µM*,?
